Assay [1] in a line: anti-His antibody binders, primary screen, artefact control for SMM control protein annotation, biochemical, small-molecule microarray, 635 nm fluorescence (AID 1128).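 Also: score merges feature fluorescence with signal-to-noise for each printed compound spot.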 The following applies: anti-His Alexa647 antibody binding, higher = more signal.
For assay [2], the system named is Human papillomavirus type 1a E7 protein (residues 1-88). Kind of assay: HPV1a E7 small-molecule binders, primary screen, biochemical, small-molecule microarray, residues 1-88, 635 nm (AID 1129). The conditions noted are these: small-molecule microarray binding, fluorescence 635 nm; higher = more signal.
In assay [3] the target is Focal adhesion kinase 1 (Homo sapiens) (UniProt Q05397). The assay can be described thus: small-molecule microarray binders of FAK, primary screen, biochemical, 635/667 nm fluorescence, BSA, DTT (AID 1130).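 Also: composite of spot emission at 667 nm and signal to noise over triplicate slides.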 The conditions noted are these: PTK2 binding, 635 nm fluorescence, higher = more signal.
Sequence of Focal adhesion kinase 1 (Homo sapiens) (Q05397 whole entry, looked up): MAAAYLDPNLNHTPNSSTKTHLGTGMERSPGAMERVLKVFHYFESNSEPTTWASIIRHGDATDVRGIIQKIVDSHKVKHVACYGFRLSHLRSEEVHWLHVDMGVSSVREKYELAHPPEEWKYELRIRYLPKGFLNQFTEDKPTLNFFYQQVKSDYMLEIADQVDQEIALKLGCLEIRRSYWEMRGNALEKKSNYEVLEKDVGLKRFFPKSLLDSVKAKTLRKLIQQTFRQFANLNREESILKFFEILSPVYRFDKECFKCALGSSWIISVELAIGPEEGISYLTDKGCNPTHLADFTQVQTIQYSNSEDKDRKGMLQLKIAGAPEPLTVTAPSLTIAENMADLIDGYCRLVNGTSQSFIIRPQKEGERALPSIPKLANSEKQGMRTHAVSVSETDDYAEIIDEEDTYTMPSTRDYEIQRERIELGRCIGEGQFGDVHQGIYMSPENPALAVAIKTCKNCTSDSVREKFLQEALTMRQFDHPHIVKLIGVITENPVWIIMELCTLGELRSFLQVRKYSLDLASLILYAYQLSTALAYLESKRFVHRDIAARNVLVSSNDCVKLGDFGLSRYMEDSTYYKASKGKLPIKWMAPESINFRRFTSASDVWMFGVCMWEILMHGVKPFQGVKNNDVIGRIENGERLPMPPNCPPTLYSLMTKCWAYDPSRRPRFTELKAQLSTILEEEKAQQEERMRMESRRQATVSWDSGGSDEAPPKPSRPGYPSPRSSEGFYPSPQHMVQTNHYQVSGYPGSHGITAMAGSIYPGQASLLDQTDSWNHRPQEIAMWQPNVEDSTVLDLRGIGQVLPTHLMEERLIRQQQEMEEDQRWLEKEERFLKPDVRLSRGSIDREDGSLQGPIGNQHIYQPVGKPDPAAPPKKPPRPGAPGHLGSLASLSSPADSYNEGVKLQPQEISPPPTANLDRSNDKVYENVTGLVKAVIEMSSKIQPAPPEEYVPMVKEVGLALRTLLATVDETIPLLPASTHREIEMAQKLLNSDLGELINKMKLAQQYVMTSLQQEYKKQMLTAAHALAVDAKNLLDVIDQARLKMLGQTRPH
Assay [4] has as its system Fibrinogen (Alexa647-labelled). Kind of assay: fibrinogen binders on compound microarrays, profiling panel, artefact control for SMM control-protein annotation, biochemical, small-molecule microarray, 635/667 nm fluorescence (AID 1131).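 Also: z-score merges 667 nm fluorescence with per-spot signal-to-noise over triplicate slides.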 The conditions noted are these: fibrinogen-A647 binding fluorescence, higher = more signal.
The target in assay [5] is Follistatin (Homo sapiens) (UniProt P19883). Kind of assay: follistatin binders on small-molecule microarrays, primary screen, biochemical, small-molecule microarray, 635/667 nm fluorescence (AID 1132). The following applies: FST binding, 635 nm fluorescence, higher = more signal.
Sequence of Follistatin (Homo sapiens) (P19883 whole entry, looked up): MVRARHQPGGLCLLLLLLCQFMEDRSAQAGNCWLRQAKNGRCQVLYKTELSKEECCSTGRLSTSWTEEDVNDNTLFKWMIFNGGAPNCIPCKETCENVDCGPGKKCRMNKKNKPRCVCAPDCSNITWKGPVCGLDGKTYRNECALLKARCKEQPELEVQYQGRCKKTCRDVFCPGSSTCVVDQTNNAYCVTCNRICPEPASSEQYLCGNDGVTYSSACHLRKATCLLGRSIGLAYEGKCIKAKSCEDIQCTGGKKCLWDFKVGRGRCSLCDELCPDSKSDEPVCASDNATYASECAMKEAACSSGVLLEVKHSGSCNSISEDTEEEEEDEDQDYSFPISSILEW
For assay [6], the target named is Fibroblast growth factor 2 (Homo sapiens) (UniProt P09038). Kind of assay: FGF2 binders on small-molecule microarrays, primary screen, biochemical, small-molecule microarray, 635/667 nm fluorescence (AID 1133). The following applies: small-molecule microarray binding, FGF2, fluorescence 635/667; higher = more signal.
Sequence of Fibroblast growth factor 2 (Homo sapiens) (P09038 whole entry, looked up): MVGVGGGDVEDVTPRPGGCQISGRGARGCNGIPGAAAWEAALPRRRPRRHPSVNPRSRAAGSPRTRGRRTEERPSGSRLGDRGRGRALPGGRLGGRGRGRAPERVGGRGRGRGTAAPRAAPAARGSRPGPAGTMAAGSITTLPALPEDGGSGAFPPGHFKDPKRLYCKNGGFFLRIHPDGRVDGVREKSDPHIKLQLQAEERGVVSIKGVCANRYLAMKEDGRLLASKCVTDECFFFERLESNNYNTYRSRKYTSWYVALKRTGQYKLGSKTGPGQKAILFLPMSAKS
Assay [7] is described as follows: mitochondrial membrane potential change in A549 cells, profiling panel, cell-based, JC-1 fluorescence, basal, 24 h, 100 nL (AID 1138).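 Also: A549 lung adenocarcinoma cells under basal conditions with no added stimulus; test concentration not given here.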 The following applies: higher = more signal.
The next assay concerns Lefty1. Kind of assay: Lefty1 binders on small-molecule microarrays, primary screen, biochemical, small-molecule microarray, 635/667 nm fluorescence (AID 1139). The following applies: small-molecule microarray binding, fluorescence 635/667; higher = more signal.
Assay [8] concerns wheat germ agglutinin (Triticum aestivum), Alexa647-labelled. The assay can be described thus: wheat germ agglutinin binders on compound microarrays, profiling panel, artefact control for SMM control-protein annotation, biochemical, small-molecule microarray, 635/667 nm fluorescence (AID 1140).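 Also: score merges 667 nm feature emission with signal to noise over triplicate slides.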 The conditions noted are these: WGA-A647 binding, 635 nm fluorescence, higher = more signal.

The target in assay [9] is Luciferin 4-monooxygenase (Photinus pyralis) (UniProt P08659). Kind of assay: firefly luciferase enzyme inhibitors, primary screen, biochemical, luminescence, purified enzyme, 2006 set (AID 1141).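 Also: cell-free assay with purified firefly luciferase at 100 ng per well in PBS; test concentration not given here.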 The conditions noted are these: SteadyGlo luminescence, 30 min, higher = more signal, called active from +8 up or from −8 down.
Sequence of Luciferin 4-monooxygenase (Photinus pyralis) (P08659 whole entry, looked up): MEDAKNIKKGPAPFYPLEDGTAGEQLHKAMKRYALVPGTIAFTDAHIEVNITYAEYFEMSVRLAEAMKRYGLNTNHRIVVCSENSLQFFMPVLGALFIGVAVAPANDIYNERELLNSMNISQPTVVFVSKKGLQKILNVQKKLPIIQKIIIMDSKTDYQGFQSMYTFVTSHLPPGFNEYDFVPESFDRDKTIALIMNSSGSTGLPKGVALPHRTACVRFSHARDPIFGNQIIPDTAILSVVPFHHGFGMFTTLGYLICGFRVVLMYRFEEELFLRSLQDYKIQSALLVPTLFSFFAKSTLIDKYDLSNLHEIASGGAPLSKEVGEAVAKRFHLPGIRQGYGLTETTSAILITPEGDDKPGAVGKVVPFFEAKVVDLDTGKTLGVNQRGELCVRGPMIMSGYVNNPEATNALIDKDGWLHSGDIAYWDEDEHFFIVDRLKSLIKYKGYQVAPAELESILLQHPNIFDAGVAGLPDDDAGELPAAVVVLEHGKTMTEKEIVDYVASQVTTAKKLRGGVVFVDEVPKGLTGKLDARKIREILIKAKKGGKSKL
Assay [10] has as its system Wnt5a (protein binding on small-molecule microarray). The assay can be described thus: Wnt5a binders on small-molecule microarray, primary screen, biophysical, 635/667 nm fluorescence (AID 1142).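 Also: fluorescence read at 667 nm with signal to noise per printed feature.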 The conditions noted are these: 635 nm fluorescence, higher = more signal.
Assay [11] can be described thus: cell viability in Huh7 cells, primary screen, cytotoxicity control for HCV replication inhibitor project, CellTiter-Glo luminescence, basal, 48 h (AID 1143).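 Also: Huh7 hepatoma cells carrying a hepatitis C replication reporter with no stimulus; test concentration not given here.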 The conditions noted are these: Huh7 HCV replicon, higher = more signal, called active from +8 up or from −8 down. Background: Cellular ATP, detected with luciferase, serves as a proxy for viable cell number.
Assay [12] can be described thus: P. aeruginosa biofilm formation inhibitors, primary screen, PAO1 strain, BacTiter-Glo luminescence, LB-PBS (AID 1144). The conditions noted are these: 12 h, higher = more signal.
Assay [13] in a line: CREB reporter modulators without forskolin, primary screen, cell-based, PC12, CRE-LacZ reporter, unstimulated (AID 1145). The conditions noted are these: no forskolin, luminescence, 4.5 h, higher = more signal, called active from +8 up or from −8 down.
A short description of assay [14]: CREB reporter modulators under forskolin, primary screen, cell-based, PC12, CRE-LacZ reporter, forskolin-stimulated (AID 1146).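 Also: PC12 cells with 6xCRE LacZ reporter stimulated by forskolin 10 µM; beta-galactosidase reporter signal reflecting CREB driven transcription.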 The conditions noted are these: luminescence, 4.5 h, higher = more signal, called active from +8 up or from −8 down.
Assay [15] concerns the target Streptavidin (Streptomyces avidinii) (UniProt P22629). The assay can be described thus: streptavidin binders on small-molecule microarray, primary screen, artefact control for SMM compound annotation, biophysical, 635/667 nm fluorescence (AID 1147).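 Also: signal reflects streptavidin binding to arrayed compounds as a control protein.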 The conditions noted are these: streptavidin binding, higher = more signal.
The nature of assay [16]: small-molecule binders of probe aInhba, primary screen, biochemical, small-molecule microarray, 635/667 nm fluorescence (AID 1148).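 Also: score merges 667nm spot fluorescence with signal-to-noise for antibody binding to printed compounds.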 The following applies: higher = more signal.
In assay [17] the target is Torsin-1A (Homo sapiens) (UniProt O14656). Kind of assay: torsin A binders from cell lysate, primary screen, small-molecule microarray, wild-type, 635/667 nm (AID 1149). The following applies: COS7 hTOR1A-WT lysate, 635 nm fluorescence, higher = more signal.
Sequence of Torsin-1A (Homo sapiens) (O14656 whole entry, looked up): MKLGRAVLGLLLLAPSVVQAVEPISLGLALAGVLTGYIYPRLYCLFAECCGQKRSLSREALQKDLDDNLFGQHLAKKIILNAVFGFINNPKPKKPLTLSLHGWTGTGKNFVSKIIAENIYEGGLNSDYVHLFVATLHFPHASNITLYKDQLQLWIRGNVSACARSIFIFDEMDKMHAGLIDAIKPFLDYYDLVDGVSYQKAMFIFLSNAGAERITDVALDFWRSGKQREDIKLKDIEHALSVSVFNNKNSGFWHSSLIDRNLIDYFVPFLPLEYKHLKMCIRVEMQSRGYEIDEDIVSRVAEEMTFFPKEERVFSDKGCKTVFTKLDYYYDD
For assay [18] the target is unchanged. The assay can be described thus: small-molecule binders of mutant TOR1A in lysate, primary screen, cell lysate, small-molecule microarray, COS7 lysate, 635/667 nm fluorescence (AID 1150).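 Also: score pools 667 nm emission and signal to noise measuring lysate protein binding.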 The following applies: COS7 hTOR1A mutant lysate, 635 nm fluorescence, higher = more signal.
Assay [19] relates to Sonic hedgehog protein (Shh). Kind of assay: small-molecule binders of Shh protein, primary screen, biochemical, small-molecule microarray, 635/667 nm fluorescence (AID 1151).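 Also: Shh protein binding to compounds spotted on small-molecule microarray slides; score combines spot fluorescence intensity with signal-to-noise across triplicate slides.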 The conditions noted are these: small-molecule microarray binding, 635 nm fluorescence; higher = more signal.

Structures are written as SMILES. Activity calls are given as the source filed them. Unless noted, no rule for the calls is given here.

Sequence of Streptavidin (Streptomyces avidinii) (P22629 whole entry, looked up): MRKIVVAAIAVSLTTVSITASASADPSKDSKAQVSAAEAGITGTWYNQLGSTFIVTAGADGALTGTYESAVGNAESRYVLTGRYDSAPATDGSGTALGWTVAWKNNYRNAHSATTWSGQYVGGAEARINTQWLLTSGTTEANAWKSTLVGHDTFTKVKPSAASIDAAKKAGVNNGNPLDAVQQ

As for `Cc1ccc(S[C@]2(C(=O)NCCCN(C)C)CC(=O)N(Cc3ccccc3)[C@@H]2c2ccc(CO)cc2)cc1`, the composite z-score in [1] was -0.786; in [2], -0.335; in assay [3] it was -0.371; in assay [4], -0.865; in assay [5] it was 0.0417; in assay [6] it was -0.734. Besides, the composite z-score in the assay on Lefty1 is -1.53; in assay [8], -0.0701; in [10], -0.2; in assay [15], -0.689; in assay [16], -0.0494; with Torsin-1A (Homo sapiens) [17], -0.883. In addition, the composite z-score was -0.623 with Torsin-1A (Homo sapiens) [18] and -1.02 in [19]. Further, the z-score in [7] is 0.803; in assay [9] it was -1.1 (inactive); in assay [11] it was -0.533 (inactive); in [12], 0.294 (inactive); in assay [13], -0.232 (inactive); in assay [14] it was 0.529 (inactive).

With `CCCC[C@H]1OB(O)C[C@H]2C1=C(C)Cn1c(=O)n(-c3ccccc3)c(=O)n12`, the composite z-score is 0.247 in assay [1]; 0.299 in assay [2]; -0.144 in [3]; -0.0265 in [4]; 0.415 in assay [5]; 0.321 in assay [6]. Also, the composite z-score with Lefty1 is 0.493; in assay [8], 0.0939; in [10], 0.0677; in assay [15], -0.124; in [16] it was 0.0301; with Torsin-1A (Homo sapiens) [17] it was 0.363. The composite z-score with Torsin-1A (Homo sapiens) [18] is -0.0931; in [19], 0.759. Also, the z-score in assay [7] is -0.281; in [9], 0.169 (inactive); in assay [11], 0.007 (inactive); in assay [12], -0.444 (inactive); in assay [13] it was 0.222 (inactive); in assay [14] it was -0.251 (inactive).

`O=C(N1CCCCC1)[C@]1(CCS(=O)(=O)c2ccccc2)N=C(c2ccc(OCCCO)cc2)O[C@@H]1c1ccccc1`: the composite z-score came out at 3.05 in assay [1]; 1.22 in [2]; 1.29 in assay [3]; 0.949 in assay [4]; 1.18 in assay [5]; 0.619 in [6]. In addition, the composite z-score in the assay with Lefty1 amounted to 0.211; in [8], 1.31; in [10], 0.497; in assay [15], 0.721; in [16] it was 0.461; with Torsin-1A (Homo sapiens) [17], 0.608. The results for the composite z-score (with Torsin-1A (Homo sapiens) [18]; in assay [19]) were 0.885 and 0.624, respectively. Further, the z-score in assay [7] is -0.913; in assay [9], -0.149 (inactive); in [11], -5.48 (inactive); in [12] it was 0.13 (inactive); in assay [13], 1.16 (inactive); in assay [14] it was -0.526 (inactive).

Take `COCCCNC(=O)[C@@]1(Sc2ccc(C)cc2)CC(=O)N(Cc2ccccc2)[C@@H]1c1ccc(CO)cc1`: the composite z-score in assay [1] was 0.068; in assay [2], -0.277; in assay [3], -0.166; in assay [4], -1.56; in assay [5], -0.489; in [6] it was -0.236. Also, the composite z-score is -1.03 with Lefty1; -0.4 in assay [8]; -0.114 in [10]; -0.82 in assay [15]; -0.0193 in assay [16]; 0.366 with Torsin-1A (Homo sapiens) [17]. Further, the composite z-score is -0.607 with Torsin-1A (Homo sapiens) [18] and -0.168 in assay [19]. Further, the z-score in [7] was -0.0602; in assay [9], 0.542 (inactive); in [11], 0.101 (inactive); in assay [12] it was -0.578 (inactive); in [13], -0.438 (inactive); in assay [14] it was 0.579 (inactive).

In the case of `COC(=O)[C@@]1(Cc2ccc(F)cc2)[C@H]2c3cc(C(=O)N(C)C)n(CCc4c[nH]c5ccc(OC)cc45)c3C[C@H]2CN1C(=O)c1ccccc1`, the composite z-score in assay [1] was -0.0359; in assay [2], 1.25; in [3], 0.827; in [4], 1.04; in assay [5], -0.49; in assay [6] it was -1.09. Moreover, the composite z-score in the assay with Lefty1 is -1.41; in assay [8] it was 1.37; in [10], 0.325; in assay [15], 1.18; in assay [16], 0.351; with Torsin-1A (Homo sapiens) [17] it was 1.03. Moreover, the composite z-score with Torsin-1A (Homo sapiens) [18] was 1.31; in [19], -1.11. Also, the z-score in [7] was -1.79; in [9], 0.158 (inactive); in [11] it was -3.84 (inactive); in [12] it was 1.41 (inactive); in [13] it was 1.54 (inactive); in assay [14], 0.883 (inactive).

Turning to `CC(C)(C)OC(=O)CC[C@@]1(C(=O)N2CCOCC2)N=C(c2ccc(OCCCO)cc2)O[C@@H]1c1ccccc1N=[N+]=[N-]`, the composite z-score in assay [1] worked out at 3.1; in [2], 1.29; in [3], 0.288; in assay [4], 1.01; in assay [5], 1.36; in assay [6], 1.22. Moreover, the composite z-score in the assay on Lefty1 was found to be 0.885; in [8], 0.987; in assay [10], 1.23; in assay [15], 1.93; in assay [16] it was 0.27; with Torsin-1A (Homo sapiens) [17] it was 0.802. The composite z-score in the assay with Torsin-1A (Homo sapiens) [18] turned out to be 1.11; in assay [19], 0.535. The z-score in assay [7] is 1.9; in [9], -10.6 (active); in [11], -1.61 (inactive); in [12], 0.321 (inactive); in assay [13], 0.0686 (inactive); in assay [14] it was -0.713 (inactive).

(Values after PubChem BioAssay.)
